We go through 14 compounds from PubChem BioAssay.

Each structure is given as a SMILES string. Activity calls are given as the source filed them.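 The calls were made as follows, unless noted: active = inhibition above 20% together with a positive visual image hit; inconclusive = visual image hit but inhibition not above 20%; inactive = no visual image hit.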

Test [1] is described as follows: inhibitors of TNFa-induced NFkB p65 translocation, primary screen, imaging, HUVEC, MLSMR starter and 10KST1 sets (AID 438).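 Also: compound added about 3h40 before a 20 min TNFalpha stimulation.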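 As to inhibition: signal is the nuclear over cytoplasmic p65 intensity ratio per well.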 To be noted: HUVEC TNFa-induced p65 nuclear translocation; cell count: measured here: nuclei count (cytotoxicity indicator), at 2.08 µM; inhibition: at 2 µM, stronger effect = higher value, 0% TNFa-plus-vehicle, 100% no-TNFa wells.
The nature of test [2]: reduction of polyQ htt aggregates in cells – imaging, exon1htt(103Q)mCFP cells, high-content imaging, primary screen (AID 483;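 active = visual image review flags a hit and inhibition of aggregation exceeds 20%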;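 also: compound exposure lasted 3 days before fixation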;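 as to nuclei count: percent of the per-plate median nuclei count of sample wells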). To be noted: exon1htt(103Q)mCFP cell line, aggregate imaging, at 2 µM; inhibition of aggregation: stronger effect = higher value; nuclei count: measured here: cell count, toxicity.
The nature of test [3]: endothelial E-selectin expression blockers – imaging, HUVEC, immunofluorescence, MLSMR starter and 10KST1 sets, primary screen (AID 487;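 active = visually confirmed hit in the image check and inhibition above 20%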;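 as to inhibition: signal is fraction of cell area covered by stained E-selectin grains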;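 as to nuclei count: 100% = median nuclei count of all wells on the same plate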). To be noted: HUVEC TNFalpha-induced E-selectin immunofluorescence imaging, at 2 µM; inhibition: stronger effect = higher value; nuclei count: measured here: cell number, toxicity.
Test [4] deals with Voltage-gated potassium channel subunit beta-2 (Rattus norvegicus) (UniProt P62483). Nature of the test: inhibitors of rat Kvbeta2 reductase activity – biochemical, NADPH fluorescence, primary screen (AID 622;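 active = fluorescence slope higher than the sample average by over 3 SD, cut at about -0.22 in these data, passing the limit was not always enough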;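 also: slope of raw intensity against log time taken from 70 to 1610 s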). To be noted: recombinant KvBeta, 4-cyanobenzaldehyde reduction, at 10 µM, stronger effect = higher value.
The target is the same in test [5]. Description: enhancers of rat Kvbeta2 NADPH turnover – biochemical, NADPH fluorescence, primary screen (AID 623;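 active = NADPH fluorescence slope more negative than the mean of all samples by about 3 SD, 99.7% confidence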;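 also: fluorescence intensity change per second fitted from 20 to 320 s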). To be noted: Recombinant KvBeta, NADPH fluorescence decrease slope, 10 min; at 10 µM; stronger effect = lower value.
The target of test [6] is Alpha-2C adrenergic receptor (Homo sapiens) (UniProt P18825). Description: compounds altering alpha2C-coupled GIRK flux – cell-based, HEK293 alpha2C/GIRK1/2, thallium flux, primary screen (AID 624;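 active = fluorescence slope after compound addition differing from the mean of all screened samples at 99.7% confidence, in either direction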;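 also: slope of fluorescence ratio to pre-addition baseline per second over 15 to 24 s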). To be noted: thallium flux BTC fluorescence, at 10 µM, actives lie on both sides.
A short description of test [7]: blockers of RIG-like receptor reporter activation – cell-based, Sendai virus stimulus, luciferase, 10K MLSCN set, TLR/RLR signaling modifier project, primary screen (AID 602276;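 active = inhibition at or above 50% at 10 µM; inactive = inhibition below 50%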;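 also: firefly luciferase from ISG56 promoter only with Renilla not read in this screen; 0% = Sendai virus plus DMSO and 100% = medium plus DMSO without virus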). To be noted: HEK293 RL24 IRF3 luciferase reporter, at 10 µM, stronger effect = higher value.
Test [8] in a line: TLR3 IRF3 reporter activation blockers – cell-based, poly I:C stimulus, luciferase, 10K MLSCN set, primary screen (AID 602277;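 active = inhibition of the reporter signal at or above 50%; inactive = inhibition below 50%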). To be noted: HEK293-TLR3 RL24 IRF3 luciferase reporter, at 10 µM, stronger effect = higher value.

Sequence of Alpha-2C adrenergic receptor (Homo sapiens) (P18825 whole entry, looked up): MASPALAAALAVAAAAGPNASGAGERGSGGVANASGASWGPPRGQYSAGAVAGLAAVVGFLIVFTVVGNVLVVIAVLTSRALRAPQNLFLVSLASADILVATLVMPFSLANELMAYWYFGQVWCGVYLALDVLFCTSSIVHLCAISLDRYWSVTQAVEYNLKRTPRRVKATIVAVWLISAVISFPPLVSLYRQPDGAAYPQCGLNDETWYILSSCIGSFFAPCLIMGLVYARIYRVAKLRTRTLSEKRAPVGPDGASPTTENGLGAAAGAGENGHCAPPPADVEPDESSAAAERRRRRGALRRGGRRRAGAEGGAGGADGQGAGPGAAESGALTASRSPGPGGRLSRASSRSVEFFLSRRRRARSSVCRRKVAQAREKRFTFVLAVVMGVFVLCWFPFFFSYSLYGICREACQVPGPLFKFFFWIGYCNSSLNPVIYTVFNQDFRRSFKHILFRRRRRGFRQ
Sequence of Voltage-gated potassium channel subunit beta-2 (Rattus norvegicus) (P62483 whole entry, looked up): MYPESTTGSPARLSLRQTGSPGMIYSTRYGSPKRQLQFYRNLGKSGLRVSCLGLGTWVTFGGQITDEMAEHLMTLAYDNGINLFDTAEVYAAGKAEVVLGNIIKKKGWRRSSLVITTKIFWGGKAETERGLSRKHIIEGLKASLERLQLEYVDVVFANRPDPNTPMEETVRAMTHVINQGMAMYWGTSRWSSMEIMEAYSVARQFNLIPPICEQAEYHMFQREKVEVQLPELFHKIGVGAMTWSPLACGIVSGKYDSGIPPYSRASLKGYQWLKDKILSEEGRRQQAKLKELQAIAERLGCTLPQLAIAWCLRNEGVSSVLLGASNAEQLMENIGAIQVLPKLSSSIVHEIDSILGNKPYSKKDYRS

For `CC1C(=O)C(C)C(c2cccs2)NC1c1cccs1` (centres undefined), the cell count in test [1] came to 295. The inhibition is -1.4% (inactive) in test [1], 13.7% (inactive) in test [3], 3.78% (inactive) in test [7] and 3.34% (inactive) in test [8]. In addition, the inhibition of aggregation in test [2] is 10.2% (inactive). Also, the nuclei count was found to be 68.6% in test [2] and 87.4% in test [3]. The fluorescence slope in test [4] was -0.501 (inactive). In test [5], the NADPH fluorescence slope is 9.3e-06 (inactive). In addition, the slope in test [6] is 0.00548 (inactive).

For the compound `CN(CCc1ccccn1)c1ncnc2[nH]ncc12`, in test [1], the cell count is 591. The inhibition is 8.1% (inactive) in test [1], 55.8% (active) in test [3], -24.6% (inactive) in test [7] and -53.4% (inactive) in test [8]. Further, in test [2], the inhibition of aggregation was -1.4% (inactive). Further, the nuclei count came to 71.8% in test [2] and 63.8% in test [3]. Also, the fluorescence slope in test [4] was -0.325 (inactive). Moreover, the NADPH fluorescence slope in test [5] is -3.6e-05 (inactive). Besides, the slope in test [6] was 0.0053 (inactive).

Turning to `CC(=O)c1cn(CC(=O)NCc2ccc3c(c2)OCO3)c2ccccc12`, the cell count in test [1] was found to be 326. Moreover, the inhibition in test [1] is -2.1% (inactive); in test [3], -24.5% (inactive); in test [7], 11.9% (inactive); in test [8], 9.83% (inactive). In addition, the inhibition of aggregation in test [2] is -11.9% (inactive). The values for the nuclei count in test [2] and in test [3] were 108% and 107%, respectively. Moreover, the fluorescence slope in test [4] was -0.534 (inactive). The NADPH fluorescence slope in test [5] is -9.1e-05 (inactive). In addition, the slope in test [6] was 0.00566 (inactive).

As for `Cn1c2c(c(=O)n(C)c1=O)C(CC(=O)Nc1ccccc1)C(=O)N2` (centres undefined), the cell count in test [1] amounted to 604. The inhibition in test [1] is -3.5% (inactive); in test [3] it was -81.2% (inactive); in test [7], 10.9% (inactive); in test [8], 22.4% (inactive). The inhibition of aggregation in test [2] was -2.9% (inactive). Besides, the figures for the nuclei count in test [2] and in test [3] were 72% and 152%, respectively. In addition, the fluorescence slope in test [4] is -0.597 (inactive). For the same compound, the NADPH fluorescence slope in test [5] was -3.5e-05 (inactive). Besides, in test [6], the slope was 0.00726 (inactive).

`CSCCC(NS(=O)(=O)c1ccc2c(c1)oc(=O)n2C)C(=O)NC1CCCCC1` (centres undefined): in test [1], the cell count is 627. Besides, the inhibition is -6% (inactive) in test [1], -35.6% (inactive) in test [3], 11.8% (inactive) in test [7] and 25.6% (inactive) in test [8]. The inhibition of aggregation in test [2] was 7.8% (inactive). The nuclei count in test [2] was found to be 93%; in test [3], 106%. In addition, in test [4], the fluorescence slope is -0.584 (inactive). Moreover, in test [5], the NADPH fluorescence slope was -3.7e-05 (inactive). Moreover, the slope in test [6] was 0.00669 (inactive).

`CC1Cc2ccccc2N1S(=O)(=O)c1cccc(C(=O)OCC(=O)NC2CCS(=O)(=O)C2)c1` (centres undefined): the cell count in test [1] was 657. In addition, the inhibition in test [1] is 0.7% (inactive); in test [3], -92% (inactive); in test [7], 20.6% (inactive); in test [8], 29.8% (inactive). The inhibition of aggregation in test [2] is 6.3% (inactive). Further, the nuclei count in test [2] is 103%; in test [3] it was 112%. Besides, the fluorescence slope in test [4] was -0.625 (inactive). Also, in test [5], the NADPH fluorescence slope was -4.3e-05 (inactive). Moreover, in test [6], the slope is 0.00343 (inactive).

In the case of `CCc1ccc(N2CC34C=CC(O3)C(C(=O)OC)C4C2=O)cc1` (centres undefined), the cell count in test [1] is 535. Moreover, the inhibition in test [1] is 4% (inactive); in test [3], -7.9% (inactive); in test [7], 7.96% (inactive); in test [8], 30.4% (inactive). For the same compound, in test [2], the inhibition of aggregation was 11.3% (inactive). The nuclei count in test [2] is 85.3%; in test [3], 101%. In addition, in test [4], the fluorescence slope was -0.589 (inactive). In addition, in test [5], the NADPH fluorescence slope was 6.6e-06 (inactive). Further, the slope in test [6] was 0.00784 (inactive).

As for `COc1cccc(OCC(=O)Nc2ccccc2C(N)=O)c1`, in test [1], the cell count was found to be 681. The inhibition in test [1] is 0.4% (inactive); in test [3] it was -73.4% (inactive); in test [7], -50.2% (inactive); in test [8], -121% (inactive). Also, the inhibition of aggregation in test [2] is 9.9% (inactive). The values for the nuclei count in test [2] and in test [3] were 104% and 110%, respectively. In addition, the fluorescence slope in test [4] was -0.517 (inactive). Besides, the NADPH fluorescence slope in test [5] is 1.4e-05 (inactive). In addition, in test [6], the slope was 0.00589 (inactive).

`COc1ccccc1OCC(=O)NCC1CCCCC1`: in test [1], the cell count amounted to 394. Also, the inhibition was -28.2% (inactive) in test [1], 28.4% (inactive) in test [3], -1.17% (inactive) in test [7] and -7.1% (inactive) in test [8]. The inhibition of aggregation in test [2] is 5.6% (inactive). In addition, the nuclei count in test [2] stood at 108%; in test [3], 102%. Moreover, the fluorescence slope in test [4] was -0.413 (inactive). Also, the NADPH fluorescence slope in test [5] was -2.9e-05 (inactive). The slope in test [6] was 0.00305 (inactive).

In the case of `O=C(CCSc1nc(-c2ccco2)cc(C(F)(F)F)n1)NCCc1ccccc1`, the cell count in test [1] worked out at 491. Further, the inhibition is -8.3% (inactive) in test [1], 23.2% (inactive) in test [3], -7.29% (inactive) in test [7] and -52.7% (inactive) in test [8]. The inhibition of aggregation in test [2] is -16.1% (inactive). The nuclei count was 106% in test [2] and 104% in test [3]. For the same compound, the fluorescence slope in test [4] was -0.387 (inactive). Besides, in test [5], the NADPH fluorescence slope was -3.6e-05 (inactive). Moreover, the slope in test [6] is 0.00564 (inactive).

`O=C(Nc1ncc2c(n1)CC(c1ccccc1)CC2=O)c1ccco1` (centres undefined): the cell count in test [1] stood at 572. For the same compound, the inhibition in test [1] was -8.6% (inactive); in test [3], -3.8% (inactive); in test [7] it was 9.1% (inactive); in test [8], 9.67% (inactive). Also, the inhibition of aggregation in test [2] was -5.3% (inactive). The figures for the nuclei count in test [2] and in test [3] were 99.5% and 86%, respectively. Moreover, the fluorescence slope in test [4] was -0.534 (inactive). For the same compound, in test [5], the NADPH fluorescence slope was -5.7e-06 (inactive). In addition, the slope in test [6] was 0.00546 (inactive).

For `Cc1cc(C)n(-c2ccc(C(=O)Nc3ccc4c(c3)OCCO4)cc2)n1`, in test [1], the cell count worked out at 529. The inhibition in test [1] is -16.3% (inactive); in test [3] it was 11.9% (inactive); in test [7], -19.7% (inactive); in test [8] it was -108% (inactive). In test [2], the inhibition of aggregation is -2.4% (inactive). The nuclei count was 103% in test [2] and 110% in test [3]. Further, in test [4], the fluorescence slope is -0.254 (inactive). The NADPH fluorescence slope in test [5] was -2.3e-05 (inactive). In addition, the slope in test [6] is 0.00537 (inactive).

`COc1ccc2nc(CC(C)(C)CC(=O)O)c[n+]([O-])c2c1`: the cell count in test [1] was found to be 377. Also, the inhibition in test [1] is -1% (inactive); in test [3], -11.7% (inactive); in test [7], 10.6% (inactive); in test [8] it was 29.8% (inactive). Moreover, the inhibition of aggregation in test [2] is -0.5% (inactive). Further, the nuclei count came to 110% in test [2] and 94% in test [3]. Besides, in test [4], the fluorescence slope is -0.587 (inactive). The NADPH fluorescence slope in test [5] is -1.8e-05 (inactive). For the same compound, the slope in test [6] was 0.0065 (inactive).

On to `CCCNc1nc2c(c(=O)n(C)c(=O)n2C)n1Cc1cccc(C)c1`, for which, in test [1], the cell count came out at 697. Further, the inhibition is -3.6% (inactive) in test [1], -95.3% (inactive) in test [3], 3.02% (inactive) in test [7] and 4.07% (inactive) in test [8]. Also, the inhibition of aggregation in test [2] is 10.2% (inactive). Also, the nuclei count in test [2] was 97.4%; in test [3], 148%. Further, the fluorescence slope in test [4] is -0.567 (inactive). In test [5], the NADPH fluorescence slope is -2.9e-05 (inactive). Besides, the slope in test [6] is 0.00499 (inactive).
